Reference: PubChem BioAssay AID493194 (Broad Institute, 2011)
Measured potencies and affinities stand elsewhere. Records with an inconclusive call do not appear. Activity calls are given as the source filed them.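 The calls were made as follows: active = a valid curve of falling signal whose half-effect concentration is at most ten times the top tested dose; inconclusive = flat curve at 30 to 70% inhibition, or poor fit; inactive = signal rise, flat within 30%, or potency beyond limit.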

molecular target: Scavenger receptor class B member 1 (Mus musculus) (UniProt Q61009); test: mouse SR-BI DiI-HDL uptake blockers – ldlA[mSR-BI] cells, fluorescence, cherry pick, dose response (AID 493194); conditions: CHO ldlA[mSR-BI] DiI-HDL uptake fluorescence, 3 h; series mostly up to 35 µM;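 also: CHO cells lacking LDL receptor and overexpressing mouse SR-BI; cellular uptake of fluorescently labeled HDL measured as cell fluorescence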
Sequence (Q61009 whole entry, looked up): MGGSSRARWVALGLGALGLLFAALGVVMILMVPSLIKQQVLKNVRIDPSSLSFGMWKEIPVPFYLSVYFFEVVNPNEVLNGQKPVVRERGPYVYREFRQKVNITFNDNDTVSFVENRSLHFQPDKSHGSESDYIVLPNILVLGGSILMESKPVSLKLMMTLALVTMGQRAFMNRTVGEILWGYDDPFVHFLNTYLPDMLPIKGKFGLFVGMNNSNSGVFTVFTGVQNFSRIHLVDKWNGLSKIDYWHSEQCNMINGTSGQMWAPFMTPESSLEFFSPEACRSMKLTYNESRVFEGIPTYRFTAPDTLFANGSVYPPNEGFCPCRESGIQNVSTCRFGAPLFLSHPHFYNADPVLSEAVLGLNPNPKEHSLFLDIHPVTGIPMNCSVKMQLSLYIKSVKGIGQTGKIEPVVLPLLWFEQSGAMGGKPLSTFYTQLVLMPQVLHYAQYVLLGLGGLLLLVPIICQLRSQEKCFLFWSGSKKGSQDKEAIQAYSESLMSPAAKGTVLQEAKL

outcome, inactive:
COCCCNc1nc2c(-c3cccc(C)c3)nnn2c2ccccc12, COc1ccccc1NC(=O)CN1CCN(CC(=O)Nc2ccc(OCc3ccccc3)cc2)CC1, CCCCC(c1nnnn1CC1CCCO1)N1CCN(c2cc(Cl)ccc2C)CC1 (stereo not drawn), CCC(C)c1ccccc1N1CC(C(=O)N2CCN(S(=O)(=O)c3ccccc3Br)CC2)CC1=O (stereo not drawn), COc1ccc(C(=O)CSc2nnc(CNC(=O)c3ccc(S(=O)(=O)N(C)C)cc3)o2)cc1, CCOc1ccccc1CNC(=O)C1CCN(C(=O)c2sccc2-n2cccc2)CC1, CC(C)c1ccc(NC(=O)c2sccc2-n2cccc2)cc1, O=C(CN1CCN(c2ncc(C(F)(F)F)cc2Cl)CC1)NCCNc1ncc(C(F)(F)F)cc1Cl, COc1ccccc1CNC(=O)C1CCN(C(=O)c2sccc2-n2cccc2)CC1, Cn1c(C(=O)N2CCC(C(=O)N3CCN(Cc4ccc5c(c4)OCO5)CC3)CC2)cc2sccc21, CCOC(=O)C(=O)Nc1nc(-c2ccc3c(c2)CCN3C(=O)C2CC2)c(C)s1, O=C(Nc1cccc(S(=O)(=O)N2CCOCC2)c1)C1CCN(S(=O)(=O)c2ccccc2)CC1, COc1ccccc1C(=O)NCCn1cc(SCC(=O)Nc2nnc(C)s2)c2ccccc21, Oc1csc(Cc2nc(-c3ccc4ccccc4c3)cs2)n1, CCCCC(=O)Nc1cccc(NC(=O)c2ccccc2Br)c1, Cc1ccc(-c2sc(-c3ccccc3)nc2CC(=O)Nc2ccccc2F)cc1, COC(=O)[C@]1(CC(C)C)N[C@H](c2ccc(-c3cccc(Cl)c3)cc2)[C@@H]2C(=O)N(C)C(=O)[C@@H]21, COc1ccc(N(CC(=O)NC2CCCC2)C(=O)Cn2nnc(-c3ccc(OC)c(OC)c3)n2)cc1, COc1cccc(-c2nnc(SC(C(=O)c3c[nH]c4ccccc34)c3ccccc3)n2C)c1 (stereo not drawn), CCCC(=O)Nc1ccc(Cl)c(NC(=O)c2ccc(Br)o2)c1, Cc1ccc(NC(=O)CSc2nnc([C@H](C)NC(=O)OC(C)(C)C)o2)c(C)c1, COc1ccc(N2CC(C(=O)NCCc3ccc(Cl)cc3)CC2=O)c(OC)c1 (stereo not drawn), COc1ccc(CCN2CC(C(=O)NCc3cc(C(C)C)no3)CCC2=O)cc1 (stereo not drawn)
